Reference: PubChem BioAssay (NCATS)
Values without a mark were called inactive. Records with an inconclusive call do not appear. Activity calls are given as the source filed them. Unless noted, calls come from the whole dose curve; as a rule, active = well fitted curve in either direction with a large enough effect (not every such curve was filed as active); inconclusive = small, poorly fitted or top-dose-only effect, or another doubt; inactive = flat fitted curve, though single readings scatter.

Experiments:
[1] = AP1 Signaling Pathway (AID 357); settings: ME-180 AP-1-bla reporter, EGF-induced, beta-lactamase ratio, 5 h; at 7.69 µM (top of the series) unless noted;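 note: ME-180 reporter cells stimulated with EGF at its EC50 level; % is set by controls: 0 for no effect and ±100 for the full control effect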
In short: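 Titration-series screen for positive or negative modulators of EC50 EGF-induced signaling in ME-180 cells carrying an AP-1-driven beta-lactamase reporter. After 5 hours at 37 degrees Celsius, CCF4 460nm/530nm emission ratio gave %Activity; AC50 values derived.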

[2] = NFAT Signaling Pathway (AID 444); settings: Jurkat NFAT-bla M1, carbachol, beta-lactamase ratio, 5 h; at 7.69 µM (top of the series) unless noted;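 note: carbachol stimulus at about its EC50 of 1 µM final; % is set by controls: 0 for no effect and ±100 for the full control effect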
In short: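 Jurkat cells with NFAT-driven β-lactamase reporter and co-expressed M1 receptor, stimulated with carbachol (final 1 uM, ~EC50), compound titration, 5 h at 37 °C. CCF4 loaded 1 h at RT; 460/530 nm ratio gave %activity and AC50.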

[3] = Stat Signaling Pathway (AID 446); settings: ME-180 SIE beta-lactamase reporter, IL-6 stimulated, 5 h; at 7.69 µM (top of the series) unless noted;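 note: ME-180 cervical cancer cells given 40 pM IL-6 alongside compound; SIE-controlled beta-lactamase reporter measured as 460/530 nm FRET emission ratio; % is set by controls: 0 for no effect and ±100 for the full control effect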
In short: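 ME-180 cells carrying a SIE-driven beta-lactamase reporter are stimulated with 40 pM IL-6 for 5 h at 37C in the presence of compound. The 460/530 nm FRET substrate ratio is read after 2.5 h at RT. Data are normalised to 300 pM IL-6 and to 125 nM JAK inhibitor controls.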

[4] = target: Glucocorticoid receptor (Homo sapiens) (UniProt P04150); experiment: GR-GFP Redistribution (AID 450;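 active = compounds whose dose series gives a full or clear partial fitted curve of increased nuclear translocation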; note: potency is the fitted concentration of half-maximal effect); settings: U2OS GR-GFP nuclear translocation, laser cytometry, 2 h
[5] = target: Glucocorticoid receptor (Homo sapiens) (UniProt P04150); experiment: GR-EFC Redistribution (AID 451; calls by dose curve; note: potency is the fitted concentration of half-maximal effect); settings: CHO-K1 GR-EFC translocation, beta-gal luminescence, 2 h
In short: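 CHO-K1 cells expressing nuclear EA and GR-ED fragments of b-gal; compounds titrated up to 46 uM final, 2 h at 37 C. GR nuclear translocation read as complemented b-gal luminescence after 1 h RT detection.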

[6] = target: Mitogen-activated protein kinase 10 (Mus musculus) (UniProt Q61831); experiment: JNK3 AlphaScreen Assay (AID 530);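 note: kinase came from lysate of stimulated human HepG2 cells; signal reports phosphorylation of biotinylated GST-cJun 1-79 at Ser73 with 10 µM ATP; % is set by controls: 0 for no effect and ±100 for the full control effect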
In short: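 qHTS format: compounds tested as titrations against IL-1beta/TNF-alpha-activated HepG2 lysate JNK3 with biotin-GST-cJun substrate and 10 uM ATP at room temperature. Loss of anti-phospho-cJun AlphaScreen signal indicates inhibition.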

[7] = target: 3',5'-cyclic-AMP phosphodiesterase 4B (Homo sapiens) (UniProt Q07343); experiment: qHTS Assay for Inhibitors of PDE-IV (AID 607; active = well fitted activation curve with a large enough effect in the main read-out, with a control signal flat, not every such curve was filed as active; note: % of control where 0% means no effect)
In short: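 HEK293 ACTOne cells with CNG channel (1000/well), endogenous PDE4; membrane potential dye, compounds up to 22.9 uM final. Fluorescence Ex 535/Em 590; RO 20-1724 (100 uM final) as reference.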

[8] = target: Guanine nucleotide-binding protein G(i) subunit alpha-1 (Homo sapiens) (UniProt P63096); experiment: qHTS Assay for Inhibitors of RGS12 GoLoco Motif Activity (Green Fluorophore) (AID 879; active = well fitted curve in the direction sought with a large enough effect; an effect the other way counts as inactive or inconclusive;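 note: 0% = labeled peptide with Gαi1 and full inhibition = labeled peptide alone without protein; negative values mean loss of peptide binding seen as reduced polarization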)
In short: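 Fluorescence polarization assay: 50 nM Gαi1 with 10 nM FITC-labeled RGS12 GoLoco peptide in 10 mM Tris pH 7.5, 150 mM NaCl, 0.1 mM GDP, 0.05% NP40, 10 min at room temperature with compound.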

[9] = qHTS Assay for Identification of Small Molecule Antagonists for NFkB Signaling Pathway (AID 895; active = well fitted inhibition curve with a large enough effect in the signal ratio, with a control signal flat, not every such curve was filed as active; the % refers to the signal ratio; note: % is set by controls: 0 for no effect and ±100 for the full control effect)
In short: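 ME-180 NFkB-bla cells (beta-lactamase under NFkB response element), plated overnight, treated with compound then 10 pM TNF alpha (about EC50) for 5 hrs at 37 C. LiveBLAzer FRET read at 460/530 nm emission, 405 nm excitation.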

[10] = qHTS Assay for Identification of Small Molecule Agonists for Thrombopoietin (TPO) Signaling Pathway (AID 917; active = well fitted curve in the direction sought with a large enough effect; an effect the other way counts as inactive or inconclusive; note: % is set by controls: 0 for no effect and ±100 for the full control effect)
In short: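 Luminescence from a Glycoprotein IIb promoter–driven luciferase reporter served as read-out in murine Ba/F3 cells carrying the human TPO receptor. Cells, deprived of IL-3 overnight, received compounds with 26 pM TPO and were incubated 24 hrs at 37 C.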

[11] = target: Muscarinic acetylcholine receptor M1 (Rattus norvegicus) (UniProt P08482); experiment: qHTS Assay for Antagonists of Acetylcholine Muscarinic M1 Receptor: Measurement of IP-One Response (AID 944; active = well fitted curve in the direction sought with a large enough effect; an effect the other way counts as inactive or inconclusive; note: nearly all actives have a fitted effect of over 75% in size)
In short: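 CHO cells expressing rat M1 receptor, recovered overnight, were pre-incubated 10 min with compound, then stimulated 30 min with carbachol at EC80 (200 nM) in LiCl-containing buffer, pH 7.4. IP1 accumulation was read by HTRF (620/665 nm).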

[12] = target: Pyruvate kinase (Leishmania mexicana) (UniProt Q27686); experiment: qHTS Validation Assay for Inhibitors of Leishmania Mexicana Pyruvate Kinase (AID 945; active = well fitted curve in the direction sought with a large enough effect; an effect the other way counts as inactive or inconclusive;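 note: 0% = DMSO only neutral control wells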)
In short: (§1)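 qHTS eight-point titrations against 0.2 nM LmPYK (E451W) in imidazole buffer pH 7.2 with 0.5 mM PEP, 0.1 mM ADP; 1 h, room temperature. Readout: PKLight luminescence, normalized to neutral DMSO wells.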

[13] = target: Pyruvate kinase PKM (Homo sapiens) (UniProt P14618); experiment: qHTS Assay for Activators of Human Muscle Pyruvate Kinase (AID 954; active = well fitted curve in the direction sought with a large enough effect, not every such curve was filed as active;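 note: 0% = uninhibited enzyme and -100% = no enzyme or full thiadiazolimine inhibition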)
In short: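 Purified human PKM2 (0.1 nM) with 0.5 mM PEP (Km) and 0.1 mM ADP in 50 mM imidazole pH 7.2, KCl, MgCl2, 1 h at room temperature; ATP formed read by coupled luciferase luminescence. Normalized to no-enzyme/110 uM thiadiazolimine inhibition; 0.3 nM enzyme column for activation.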

[14] = target: Pyruvate kinase (Leishmania mexicana) (UniProt Q27686); experiment: qHTS Validation Assay for Activators of Leishmania Mexicana Pyruvate Kinase (AID 959; active = well fitted curve in the direction sought with a large enough effect; an effect the other way counts as inactive or inconclusive)
In short: as §1

[15] = target: Alpha-galactosidase A (Homo sapiens) (UniProt P06280); experiment: Counterscreen for Glucocerebrosidase Inhibitors: qHTS Assay for Human alpha-Galactosidase at pH 4.5 (AID 992; active = well fitted curve in the direction sought with a large enough effect; an effect the other way counts as inactive or inconclusive; note: 0% is about no effect)
In short: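 Human enzyme (2 nM) with 80 uM 4-methylumbelliferyl alpha-D-galactopyranoside in 50 mM citric acid, 0.005% Tween-20, pH 4.5, 20 min at room temperature. Compounds 0.7 nM–77 uM; fluorescence Ex 365/Em 440 after pH 10 stop; AC50 from Hill fits.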

[16] = target: alpha-glucosidase (Oryza sativa, rice) (UniProt Q653V4); experiment: Counterscreen for Glucocerebrosidase Inhibitors: qHTS Assay for Rice alpha-Glucosidase at pH 5.0 (AID 997; active = well fitted curve in the direction sought with a large enough effect; an effect the other way counts as inactive or inconclusive;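 note: 0% = full activity with enzyme and -100% = basal without enzyme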)
In short: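 Rice alpha-glucosidase (4 nM final) with 400 uM 4-methylumbelliferyl-alpha-D-glucopyranoside in citrate buffer pH 5.0, 20 min at room temperature, stopped at pH 10; fluorescence 365/440 nm, compounds 0.7 nM–77 uM, AC50 from Hill fits.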

[17] = target: Cytochrome P450 1A2 (Homo sapiens) (UniProt P05177); experiment: p450-cyp1a2 (AID 410; calls by dose curve; note: potency is the fitted concentration of half-maximal effect)
In short: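 Human CYP1A2 (20nM) demethylated Luciferin-ME at its Km (100uM) in 100mM KPO4. After 10 min compound preincubation, NADPH regeneration ran the reaction 60 min at room temperature. Luciferin was read by luminescence, normalized to 57 uM furafylline.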

Chain of Glucocorticoid receptor (Homo sapiens) (P04150 whole entry, looked up, the tested form may be a part): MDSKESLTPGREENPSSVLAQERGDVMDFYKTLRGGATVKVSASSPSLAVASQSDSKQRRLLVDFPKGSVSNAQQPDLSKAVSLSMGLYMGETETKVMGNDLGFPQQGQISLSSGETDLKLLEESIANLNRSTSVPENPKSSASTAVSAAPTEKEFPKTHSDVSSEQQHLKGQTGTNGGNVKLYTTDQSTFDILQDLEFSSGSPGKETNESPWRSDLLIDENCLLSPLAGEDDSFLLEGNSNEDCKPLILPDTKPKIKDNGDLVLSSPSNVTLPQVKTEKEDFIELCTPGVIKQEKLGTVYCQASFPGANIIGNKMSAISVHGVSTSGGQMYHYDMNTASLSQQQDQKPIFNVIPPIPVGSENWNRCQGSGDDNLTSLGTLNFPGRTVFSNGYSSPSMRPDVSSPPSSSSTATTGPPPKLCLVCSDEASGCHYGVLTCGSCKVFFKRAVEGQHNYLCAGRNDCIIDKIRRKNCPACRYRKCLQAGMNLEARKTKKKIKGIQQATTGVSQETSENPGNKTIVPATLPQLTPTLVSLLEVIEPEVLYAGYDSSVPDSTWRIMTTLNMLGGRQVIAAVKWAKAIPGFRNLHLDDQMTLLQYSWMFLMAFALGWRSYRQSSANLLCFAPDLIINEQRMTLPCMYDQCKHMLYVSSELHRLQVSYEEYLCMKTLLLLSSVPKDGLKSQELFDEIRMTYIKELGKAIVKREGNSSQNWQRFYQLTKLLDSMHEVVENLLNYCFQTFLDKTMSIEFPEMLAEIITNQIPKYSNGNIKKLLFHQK
Chain of 3',5'-cyclic-AMP phosphodiesterase 4B (Homo sapiens) (Q07343 whole entry, looked up): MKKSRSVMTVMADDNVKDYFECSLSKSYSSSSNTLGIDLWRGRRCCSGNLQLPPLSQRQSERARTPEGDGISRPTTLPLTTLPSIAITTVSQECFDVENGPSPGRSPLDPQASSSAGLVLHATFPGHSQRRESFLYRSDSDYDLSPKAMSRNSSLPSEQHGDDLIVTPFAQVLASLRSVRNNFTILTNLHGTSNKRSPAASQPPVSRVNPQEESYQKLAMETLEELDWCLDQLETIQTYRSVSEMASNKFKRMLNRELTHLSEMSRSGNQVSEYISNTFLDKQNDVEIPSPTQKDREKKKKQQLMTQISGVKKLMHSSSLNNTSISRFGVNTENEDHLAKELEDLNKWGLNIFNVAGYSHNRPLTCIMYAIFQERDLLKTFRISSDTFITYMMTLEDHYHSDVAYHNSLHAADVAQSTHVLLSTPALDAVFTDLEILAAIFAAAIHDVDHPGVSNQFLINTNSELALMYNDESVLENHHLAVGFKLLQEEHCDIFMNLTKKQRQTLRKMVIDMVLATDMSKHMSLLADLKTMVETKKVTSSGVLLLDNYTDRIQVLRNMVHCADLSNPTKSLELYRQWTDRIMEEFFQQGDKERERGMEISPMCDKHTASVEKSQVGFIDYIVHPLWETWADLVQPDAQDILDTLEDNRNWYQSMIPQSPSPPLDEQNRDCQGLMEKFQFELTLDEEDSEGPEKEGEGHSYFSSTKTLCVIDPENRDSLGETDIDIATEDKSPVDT
Chain of Pyruvate kinase (Leishmania mexicana) (Q27686 2-499 E452W): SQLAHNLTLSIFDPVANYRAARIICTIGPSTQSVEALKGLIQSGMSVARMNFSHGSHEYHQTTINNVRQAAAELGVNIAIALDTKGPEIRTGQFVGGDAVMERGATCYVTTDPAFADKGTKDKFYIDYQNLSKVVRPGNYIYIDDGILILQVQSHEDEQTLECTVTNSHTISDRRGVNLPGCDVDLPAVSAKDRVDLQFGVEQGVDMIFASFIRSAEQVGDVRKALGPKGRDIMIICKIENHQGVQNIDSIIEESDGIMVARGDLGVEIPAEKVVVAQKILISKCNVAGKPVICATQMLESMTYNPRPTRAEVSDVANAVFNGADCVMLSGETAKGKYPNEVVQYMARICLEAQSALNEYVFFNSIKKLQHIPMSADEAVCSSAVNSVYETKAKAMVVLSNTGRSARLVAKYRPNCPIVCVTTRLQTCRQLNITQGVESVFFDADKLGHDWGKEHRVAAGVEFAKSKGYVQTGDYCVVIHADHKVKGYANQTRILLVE
Chain of Pyruvate kinase PKM (Homo sapiens) (P14618 whole entry, looked up): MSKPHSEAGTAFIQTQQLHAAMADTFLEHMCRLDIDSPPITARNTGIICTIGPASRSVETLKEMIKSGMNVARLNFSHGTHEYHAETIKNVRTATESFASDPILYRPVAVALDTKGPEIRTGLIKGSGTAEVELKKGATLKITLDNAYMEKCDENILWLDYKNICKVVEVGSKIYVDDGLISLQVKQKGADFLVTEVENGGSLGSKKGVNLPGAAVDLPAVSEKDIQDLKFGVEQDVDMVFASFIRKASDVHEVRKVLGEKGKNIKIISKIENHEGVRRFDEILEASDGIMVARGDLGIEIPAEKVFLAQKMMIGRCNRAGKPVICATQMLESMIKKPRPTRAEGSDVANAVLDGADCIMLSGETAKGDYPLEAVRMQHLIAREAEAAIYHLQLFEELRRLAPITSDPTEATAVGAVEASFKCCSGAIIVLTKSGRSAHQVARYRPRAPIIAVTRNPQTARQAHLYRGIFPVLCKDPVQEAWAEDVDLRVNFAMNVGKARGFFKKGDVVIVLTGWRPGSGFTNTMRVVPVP
Chain of Alpha-galactosidase A (Homo sapiens) (P06280 whole entry, looked up): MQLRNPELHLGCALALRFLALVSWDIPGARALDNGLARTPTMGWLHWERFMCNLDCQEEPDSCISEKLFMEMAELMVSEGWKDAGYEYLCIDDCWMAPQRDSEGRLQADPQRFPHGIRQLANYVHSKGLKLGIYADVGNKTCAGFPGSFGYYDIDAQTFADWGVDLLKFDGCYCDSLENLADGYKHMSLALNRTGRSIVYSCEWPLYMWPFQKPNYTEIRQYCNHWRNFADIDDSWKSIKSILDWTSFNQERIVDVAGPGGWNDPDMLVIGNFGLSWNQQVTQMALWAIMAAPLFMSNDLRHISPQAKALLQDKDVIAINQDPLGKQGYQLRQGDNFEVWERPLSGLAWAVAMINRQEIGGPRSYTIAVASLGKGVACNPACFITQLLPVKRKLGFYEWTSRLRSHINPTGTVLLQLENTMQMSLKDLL
Chain of Guanine nucleotide-binding protein G(i) subunit alpha-1 (Homo sapiens) (P63096 whole entry, looked up): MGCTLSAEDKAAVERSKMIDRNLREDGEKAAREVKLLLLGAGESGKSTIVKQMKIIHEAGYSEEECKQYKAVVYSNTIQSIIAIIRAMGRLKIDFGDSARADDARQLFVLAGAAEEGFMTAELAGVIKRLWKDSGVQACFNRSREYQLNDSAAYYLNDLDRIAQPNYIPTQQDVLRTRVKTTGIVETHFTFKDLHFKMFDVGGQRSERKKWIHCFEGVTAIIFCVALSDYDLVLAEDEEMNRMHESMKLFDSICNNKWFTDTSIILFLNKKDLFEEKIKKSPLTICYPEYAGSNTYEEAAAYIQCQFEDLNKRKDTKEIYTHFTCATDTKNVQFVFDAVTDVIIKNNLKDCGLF
Chain of Muscarinic acetylcholine receptor M1 (Rattus norvegicus) (P08482 whole entry, looked up): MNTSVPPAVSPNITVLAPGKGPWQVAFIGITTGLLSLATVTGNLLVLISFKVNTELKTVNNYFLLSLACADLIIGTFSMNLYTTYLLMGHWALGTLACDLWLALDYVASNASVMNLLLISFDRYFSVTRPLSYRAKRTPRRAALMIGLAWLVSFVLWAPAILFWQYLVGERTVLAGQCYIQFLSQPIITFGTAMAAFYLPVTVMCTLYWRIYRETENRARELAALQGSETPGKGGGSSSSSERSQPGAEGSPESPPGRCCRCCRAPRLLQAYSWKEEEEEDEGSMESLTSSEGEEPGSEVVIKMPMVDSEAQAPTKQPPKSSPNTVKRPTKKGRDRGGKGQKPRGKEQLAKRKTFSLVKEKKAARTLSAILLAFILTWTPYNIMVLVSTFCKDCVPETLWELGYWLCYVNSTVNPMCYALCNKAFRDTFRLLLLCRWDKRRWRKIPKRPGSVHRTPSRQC
Chain of Cytochrome P450 1A2 (Homo sapiens) (P05177 whole entry, looked up): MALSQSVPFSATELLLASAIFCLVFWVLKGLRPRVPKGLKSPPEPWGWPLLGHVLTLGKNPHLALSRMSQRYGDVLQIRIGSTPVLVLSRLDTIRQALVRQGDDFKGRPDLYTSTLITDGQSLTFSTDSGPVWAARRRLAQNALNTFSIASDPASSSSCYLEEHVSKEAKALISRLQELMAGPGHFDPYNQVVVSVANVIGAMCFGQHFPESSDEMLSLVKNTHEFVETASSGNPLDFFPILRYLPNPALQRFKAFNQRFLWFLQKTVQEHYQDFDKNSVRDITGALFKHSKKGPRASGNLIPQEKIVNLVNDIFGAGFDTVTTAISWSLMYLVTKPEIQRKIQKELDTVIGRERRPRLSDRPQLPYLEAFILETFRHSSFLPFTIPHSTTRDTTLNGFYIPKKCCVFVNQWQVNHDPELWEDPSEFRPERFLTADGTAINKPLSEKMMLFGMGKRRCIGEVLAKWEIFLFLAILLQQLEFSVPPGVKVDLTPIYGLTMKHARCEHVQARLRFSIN

Compound	activity change, negative = inhibition [1]	activity change, negative = inhibition [2]	activity, negative = inhibition [3] [%]	Potency [4] [µM]	Potency [5] [µM]	Potency [6]	Potency [7]	outcome [8]	Potency [9]	outcome [10]	Potency [11]	outcome [12]	outcome [13]	Potency [14]	outcome [15]	Potency [16]	Potency [17]
CC(C)C1=C[C@@]23CC[C@@H]4[C@](C)(CCC[C@@]4(C)C(=O)O)[C@@H]2C[C@@H]1[C@@H](C(=O)O)[C@@H]3C(=O)O	1.99%	4.67%	5.23	> 46	> 9.22	inactive	inactive										
NC(=O)[C@@H]1CCCNC1	9.79%	6.45%	14.3	> 46	> 9.22	inactive	inactive										
CO/N=C(\C(=O)N[C@@H]1C(=O)N2C(C(=O)O)=C(CSc3nc(=O)c(O)nn3C)CS[C@@H]12)c1csc(N)n1	-11.1% [at 38 µM]	4.37% [at 38 µM]		> 46	> 46		inactive	inactive	inactive	inactive	inactive	inactive	inactive	25.1 µM (active)	inactive	inactive	
CS(=O)(=O)Nc1ccc(Nc2c3ccccc3nc3ccccc23)cc1	0.883%		25.9	> 46	> 9.22	inactive	inactive										3.98 µM (active)
